The target in the experiment is Neurogenic locus notch homolog protein 3 (Homo sapiens) (UniProt Q9UM47). In words: small molecules binding NOTCH3 protein – biochemical, 635/667 nm fluorescence, primary screen (AID 1096). To be noted: small-molecule microarray, 635 nm fluorescence, higher = more signal.
Chain of Neurogenic locus notch homolog protein 3 (Homo sapiens) (Q9UM47 whole entry, looked up): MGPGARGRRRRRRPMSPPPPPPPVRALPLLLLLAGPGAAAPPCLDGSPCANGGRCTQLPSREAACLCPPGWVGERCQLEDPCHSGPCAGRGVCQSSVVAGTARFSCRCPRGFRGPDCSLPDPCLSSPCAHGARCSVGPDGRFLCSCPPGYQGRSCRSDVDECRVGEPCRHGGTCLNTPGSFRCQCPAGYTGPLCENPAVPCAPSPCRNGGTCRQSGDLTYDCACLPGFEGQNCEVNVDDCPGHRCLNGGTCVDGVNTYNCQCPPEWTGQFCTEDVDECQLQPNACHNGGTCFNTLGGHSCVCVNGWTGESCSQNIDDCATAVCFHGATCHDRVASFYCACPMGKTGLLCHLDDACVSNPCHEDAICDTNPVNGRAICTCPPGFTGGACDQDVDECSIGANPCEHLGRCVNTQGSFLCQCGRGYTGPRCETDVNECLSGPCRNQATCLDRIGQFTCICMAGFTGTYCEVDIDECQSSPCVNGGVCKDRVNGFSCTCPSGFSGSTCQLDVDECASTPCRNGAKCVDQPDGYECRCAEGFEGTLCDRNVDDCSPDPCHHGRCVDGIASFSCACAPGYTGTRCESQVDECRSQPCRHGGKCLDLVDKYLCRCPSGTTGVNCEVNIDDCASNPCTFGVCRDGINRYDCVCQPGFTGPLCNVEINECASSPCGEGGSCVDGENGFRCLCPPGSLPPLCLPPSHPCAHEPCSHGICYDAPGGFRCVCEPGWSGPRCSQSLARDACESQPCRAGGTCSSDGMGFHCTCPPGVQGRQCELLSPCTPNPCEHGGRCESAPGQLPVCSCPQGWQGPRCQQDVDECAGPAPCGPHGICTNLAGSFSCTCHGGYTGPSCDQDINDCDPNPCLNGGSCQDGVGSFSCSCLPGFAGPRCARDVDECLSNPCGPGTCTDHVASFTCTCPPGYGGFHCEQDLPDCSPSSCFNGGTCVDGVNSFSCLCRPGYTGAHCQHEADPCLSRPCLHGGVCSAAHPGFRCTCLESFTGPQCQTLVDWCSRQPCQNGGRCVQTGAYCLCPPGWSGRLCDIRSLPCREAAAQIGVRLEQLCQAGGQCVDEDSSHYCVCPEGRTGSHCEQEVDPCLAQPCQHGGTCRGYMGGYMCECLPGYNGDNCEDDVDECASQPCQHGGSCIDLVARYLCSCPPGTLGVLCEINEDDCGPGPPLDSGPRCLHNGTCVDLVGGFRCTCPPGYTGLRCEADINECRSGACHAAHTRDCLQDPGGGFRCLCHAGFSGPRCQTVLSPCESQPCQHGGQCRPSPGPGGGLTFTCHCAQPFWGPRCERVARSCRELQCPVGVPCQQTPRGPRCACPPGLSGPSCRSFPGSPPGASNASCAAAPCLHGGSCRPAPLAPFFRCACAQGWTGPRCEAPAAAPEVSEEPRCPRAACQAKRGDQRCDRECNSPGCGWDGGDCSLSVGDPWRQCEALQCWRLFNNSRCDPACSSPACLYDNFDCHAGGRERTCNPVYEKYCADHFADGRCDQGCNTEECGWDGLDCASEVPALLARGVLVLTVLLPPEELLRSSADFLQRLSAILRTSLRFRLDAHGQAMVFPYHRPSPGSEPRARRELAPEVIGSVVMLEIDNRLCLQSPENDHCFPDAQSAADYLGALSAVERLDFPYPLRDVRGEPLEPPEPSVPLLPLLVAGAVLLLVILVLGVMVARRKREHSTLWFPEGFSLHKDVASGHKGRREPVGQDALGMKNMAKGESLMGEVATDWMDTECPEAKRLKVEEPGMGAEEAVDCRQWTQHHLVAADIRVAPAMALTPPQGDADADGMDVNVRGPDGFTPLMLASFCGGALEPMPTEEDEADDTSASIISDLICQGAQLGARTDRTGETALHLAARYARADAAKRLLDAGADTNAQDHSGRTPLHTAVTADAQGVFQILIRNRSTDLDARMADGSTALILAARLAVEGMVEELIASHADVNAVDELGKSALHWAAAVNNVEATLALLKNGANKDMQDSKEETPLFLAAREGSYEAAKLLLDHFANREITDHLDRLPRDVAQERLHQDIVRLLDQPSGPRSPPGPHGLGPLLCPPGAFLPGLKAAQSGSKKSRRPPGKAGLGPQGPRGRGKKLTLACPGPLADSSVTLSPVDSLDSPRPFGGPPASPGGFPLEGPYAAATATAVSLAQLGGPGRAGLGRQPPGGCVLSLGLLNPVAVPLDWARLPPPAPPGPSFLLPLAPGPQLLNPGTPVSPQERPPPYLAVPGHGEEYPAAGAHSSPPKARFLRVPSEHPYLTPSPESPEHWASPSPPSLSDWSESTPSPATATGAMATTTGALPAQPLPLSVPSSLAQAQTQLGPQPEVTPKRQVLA
For the compound `Cc1ccc(S[C@]2(C(=O)O)CC(=O)N(Cc3cc(C(F)(F)F)cc(C(F)(F)F)c3)[C@@H]2c2ccc(CO)cc2)cc1`, the composite z-score is -2.63.

The compound `CCOC(=O)[C@H]1[C@@H]2C(=O)N3CCC[C@H]3[C@H](O[Si](C(C)C)(C(C)C)C(C)C)[C@H]2C=C2CCN(S(=O)(=O)c3ccc(C)cc3)C[C@H]21` came in with a composite z-score of 1.09. `CO[C@H]1O[C@H](CO)[C@@H](OC(=O)Nc2ccccc2-c2ccccc2)[C@H](OC(=O)Nc2ccc3c(c2)OCO3)[C@H]1OC(=O)Nc1ccc2c(c1)OCO2` yielded a composite z-score of 1.12. The value for `COc1ccccc1CN1C(=O)c2ccccc2[C@@]2(Cc3ccccc3N(CC(F)(F)F)C2=O)[C@@H]1c1ccc(CO)cc1` was 0.538; that for `CN(C)C(=O)[C@@]1(Cc2ccccc2CN=[N+]=[N-])N=C(c2ccc(OCCCO)cc2)O[C@H]1c1ccccc1CN=[N+]=[N-]` was 0.456; that for `COc1ccc(CCN2C(=O)[C@@]3(Cc4ccccc42)c2ccccc2C(=O)N(Cc2ccccc2OC)[C@H]3c2ccc(CO)cc2)cc1` was -0.642.

For the compound `O=C1C2C=CC(C(O)c3ccc(Br)cc3)N(Nc3ccccc3F)C2C(=O)N1c1ccccc1` (stereo unspecified), the composite z-score turned out to be 0.626. With `C=CCC(OC(C)=O)[C@@H]1[C@@H](N(Cc2cccc3ccccc23)C(=O)Cc2ccc(OC)cc2)c2cc(OCCCO)ccc2N1C(=O)c1ccc2ccccc2n1` (stereo partly specified), the composite z-score stood at 0.222. With `COC(=O)C(CC#Cc1ccc2c(c1)[C@]1(C(=O)N2)[C@H](c2ccccc2OCCO)N2[C@H](c3ccccc3)[C@H](c3ccccc3)OC(=O)[C@H]2[C@@H]1C(=O)NC[C@H](O)c1ccccc1)C(=O)OC` the figure was 1.04; with `COc1ccc([Si](C)(C)[C@H]2[C@H](CCO)O[C@@]3(C(=O)N(Cc4cccc(N5C(=O)COc6ccccc65)c4)c4ccccc43)[C@@H]2C)cc1`, 0.14; with `CCCCCCc1nc(C2CC2)cc2c1[Si](C(C)C)(C(C)C)OC2`, -0.861. `C=CCNC(=O)[C@@H]1[C@H]2C(=O)O[C@H](c3ccccc3)[C@H](c3ccccc3)N2[C@H](c2ccc(O)cc2)[C@@]12C(=O)N(C(=O)OCCOC)c1ccc(C#CC3(O)CCCCCC3)cc12` showed a composite z-score of -0.904. Compound `CC(CO)N1C(=O)[C@@H]2[C@H]3C(=O)OCC=C[C@H]3OC23C=CCN(Cc2ccccc2)C(=O)[C@@H]13` (stereo partly specified) showed a composite z-score of 0.0095. With `[N-]=[N+]=NCc1ccccc1C[C@@]1(C(=O)NCc2ccccc2)N=C(c2ccc(OCCCO)cc2)O[C@@H]1c1ccccc1N=[N+]=[N-]` the figure was 0.412; with `C=CCN1Cc2ccccc2[C@H]2OC(c3ccc(OCCCO)cc3)=N[C@@]2(CC=C)C1=O`, 0.979; with `Cc1cc(C)cc(N2C(=O)CSC2c2cccc([N+](=O)[O-])c2)c1` (stereo unspecified), 1.04. Compound `CCOc1cc(C(O)C2C=CC3C(=O)N(C)C(=O)C3N2Nc2ccccc2)ccc1O` (stereo unspecified) gave a composite z-score of 0.679. The value for `[N-]=[N+]=Nc1ccccc1C[C@]1(C(N)=O)N=C(c2ccc(OCCCO)cc2)O[C@H]1c1ccccc1N=[N+]=[N-]` was 0.877; that for `NC(=O)NCC#Cc1ccc2c(c1)[C@]1(C(=O)N2)[C@H](C(=O)O)[C@H]2C(=O)O[C@H](c3ccccc3)[C@H](c3ccccc3)N2[C@@H]1c1ccc(OCCO)cc1` was 0.1. Take `CCCCCCc1nc(C2CC2)cc2c1[Si](C(C)C)(C(C)C)O[C@H]2c1ccccc1`: the composite z-score was determined as 0.356. Consider `COc1cc2c(cc1OC)CN(C(=O)[C@@H]1[C@H]3C(=O)O[C@H](c4ccccc4)[C@H](c4ccccc4)N3[C@H](c3ccc(OCCO)cc3)[C@@]13C(=O)Nc1ccc(C#CC4(O)CCCCCC4)cc13)CC2`, for which the composite z-score was 1.08. The compound `O=C1C[C@@](C(=O)NCCN2CCOCC2)(c2ccc([N+](=O)[O-])cc2)[C@@H](c2ccc(CO)cc2I)N1C1CCCCC1` had a composite z-score of 0.91.

`COC(=O)[C@@]1(Cc2ccc(F)cc2)[C@H]2c3cc(C(=O)N4CCCC4)n(CCc4ccc(O)c(O)c4)c3C[C@H]2CN1C(=O)c1ccccc1`: the composite z-score is -1.04. `CC(C)N1C(=O)C[C@@](C(=O)NCCCN(C)C)(c2ccc([N+](=O)[O-])cc2)[C@H]1c1ccc(CO)cc1` showed a composite z-score of -0.233. In turn, `COC(=O)C1=CC(CCCO)=CC(C2CC2)N(C)C=C1C(=O)OC` (stereo unspecified) yielded a composite z-score of -0.752.

`COC(=O)c1c(CC[C@@H](CO)NC(=O)N2CCC[C@H]2Cn2cc(Cc3ccccc3)nn2)oc(C(C)=O)c1C(=O)OC` displayed a composite z-score of 0.524.

Regarding `O=C(N1CCCCC1)[C@@]1(CCS(=O)(=O)c2ccccc2)COC(c2ccc(OCCCO)cc2)=N1`, the composite z-score was determined as 0.841. With `CC1=C[C@@]2(CO)C(=O)[C@]3(CO3)[C@@H]1[C@H]1[C@]2(C)C=C(CO)C(=O)[C@]12CO2`, the composite z-score came out at 0.652. With `CCCNC(=O)[C@@]1(c2ccc([N+](=O)[O-])cc2)CC(=O)N(C2CCCCC2)[C@@H]1c1ccc(CO)cc1`, the composite z-score amounted to 1.04. The compound `NC(=O)NCC#Cc1ccc2c(c1)[C@]1(C(=O)N2)[C@H](C(=O)NC[C@H](O)c2ccccc2)[C@H]2C(=O)O[C@H](c3ccccc3)[C@H](c3ccccc3)N2[C@@H]1c1ccc(OCCO)cc1` showed a composite z-score of 0.0556. As to `O=C1NC(=O)C2C1C=CC(C(O)CCc1ccccc1)N2Nc1ccc(Cl)cc1Cl` (stereo unspecified), the composite z-score is -0.0822. As for `CCCCC=C[C@@H](NC(=O)c1ccc(-c2ccccc2)cc1)c1ccccc1`, the composite z-score came to 0.496. `COc1ccc([Si](C)(C)[C@@H]2[C@@H](CC(=O)N(CCO)Cc3ccccc3)O[C@]3(C(=O)N(Cc4cccc(N5CCOC5=O)c4)c4ccccc43)[C@H]2C)cc1` displayed a composite z-score of 0.733. The compound `CC(C)N1CC=CC23O[C@@H]4C=CCOC(=O)[C@@H]4[C@H]2C(=O)N(CCCO)[C@@H]3C1=O` (stereo partly specified) registered a composite z-score of -0.145. `C=CCNC(=O)[C@H]1[C@@H]2C(=O)O[C@@H](c3ccccc3)[C@@H](c3ccccc3)N2[C@@H](c2ccc(O)cc2)[C@]12C(=O)N(C(=O)OCCOC)c1ccccc12` registered a composite z-score of 1. On to `O=C1OCC=C[C@H]2OC34C=CCN(c5ccc(Cl)cc5)C(=O)[C@H]3N(CCO)C(=O)[C@@H]4[C@@H]12` (stereo partly specified), for which the composite z-score was -0.368.
